Screens (PubChem BioAssay)
697 NFkB inh = lowers PMA/ionomycin-induced NF-kB signal in 697 B cells. inhibition, % at 4 µM. actives 0.33% (n = 330,000). 697 B-cell NF-kB luciferase reporter, 16 h. AID 435022; in the data active means inhibition above about 35%
TAG inh = reduces triacylglycerol accumulation in H9c2 cells. Nile Red lipid (TAG) fluorescence; cells loaded with 200 µM oleic acid. inhibition, % at 12.5 µM. actives 0.66% (n = 230,000). AID 651582;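 active means pattern-corrected inhibition of lipid staining of at least 50% with the nuclear-stain viability signal not falling by more than 50%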;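 further: 0% = DMSO wells and 100% = triacsin C control wells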
Jurkat NFkB inh = lowers PMA/ionomycin-induced NF-kB signal in Jurkat cells | PMA/ionomycin-induced NF-kB luciferase reporter, luminescence | inhibition, % at 4 µM | actives 0.53% (n = 330,000); in the data active means inhibition above about 50%
NR2F2 inh = NR2F2 (human) inhibition, primary screen; HEK293T NGFI-A luciferase reporter, luminescence; inhibition, % at 8.6 µM; actives 0.7% (n = 370,000);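 active means inhibition above a per-plate cutoff, mean inhibition of test wells between control levels plus 3 SD, cut at about 38% in these data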;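 further: cells cotransfected with COUP-TFII expression vector driving the NGFI-A reporter; 0% = median of COUP-TF2 test wells and 100% = reporter-only cells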
Target sequence (P24468 whole entry, looked up): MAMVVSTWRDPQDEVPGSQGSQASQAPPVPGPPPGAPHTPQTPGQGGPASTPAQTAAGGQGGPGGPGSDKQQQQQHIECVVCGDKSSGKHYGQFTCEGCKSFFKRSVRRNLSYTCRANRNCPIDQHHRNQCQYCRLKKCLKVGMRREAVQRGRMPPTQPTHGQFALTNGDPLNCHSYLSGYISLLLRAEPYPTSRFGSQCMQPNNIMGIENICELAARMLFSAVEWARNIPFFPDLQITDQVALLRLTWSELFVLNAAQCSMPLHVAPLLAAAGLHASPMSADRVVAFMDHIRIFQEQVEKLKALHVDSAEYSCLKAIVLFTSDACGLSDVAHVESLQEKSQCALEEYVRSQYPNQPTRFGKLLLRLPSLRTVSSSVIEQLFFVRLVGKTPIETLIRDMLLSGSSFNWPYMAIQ
H9c2 protect = myocardial damage modulation in H9c2 cells | H9c2 cardiomyocytes, H2O2 injury protection, ATPLite, 2 h | protection from H2O2 cell death, % at 20 µM | actives 0.63% (n = 360,000) | AID 588492;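 active means compounds giving at least 50% protection of heart cells from peroxide-induced death in the single-dose screen, raw or plate-pattern-corrected value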;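 further: 0% = DMSO wells with peroxide and 100% = DMSO wells without peroxide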
Gli-Sufu antag = Gli-Sufu pathway antagonism; actives 0.74% (n = 340,000); inhibition, % at 5 µM; AID 588413; Sufu-KO-LIGHT fibroblasts, Gli luciferase reporter luminescence;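 active means inhibition above about 55%, limit read from the data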;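 further: 0% = DMSO-treated cells and 100% = wells with medium but no cells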
H9c2 TAG conf = confirmation of triacylglycerol accumulation inhibitors; shares compounds with TAG inh; H9c2 lipid accumulation, Nile Red fluorescence; cells loaded with 200 µM oleic acid; inhibition, % at 12.5 µM; actives 71% (n = 990); AID 651629;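 active means mean inhibition across replicates of 40% or more; inactive means mean inhibition below 40%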;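 further: plate controls were DMSO only wells for no effect and Triacsin C treated wells for full effect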
VP16 Luc counter = inhibits VP16 reporter, flagging COUP-TFII antagonist hits. shares compounds with NR2F2 inh. actives 25% (n = 2,500). HEK293 Gal4-VP16 luciferase reporter, luminescence. inhibition, % at 8.5 µM. AID 687007; in the data active means inhibition above about 13%
NR2F2 inh conf = COUP-TFII (NR2F2) inhibition, confirmation assay; HEK293 NGFI-A luciferase reporter, luminescence; shares compounds with NR2F2 inh; AID 687008; actives 45% (n = 2,500); inhibition, % at 8.5 µM;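 active means mean inhibition over three repeats above a set limit taken from the earlier primary screen, cut at about 38% in these data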;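 further: 100% = cells given the luciferase reporter alone without the COUP-TF2 vector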
An asterisk follows results filed as active; . = not tested or not shown. Sampled rows, rich in hits. Any-hit rate of the full collection: about 2.6%.

SMILES | 697 NFkB inh | TAG inh | Jurkat NFkB inh | NR2F2 inh | H9c2 protect | Gli-Sufu antag | H9c2 TAG conf | others
C=CCNc1nc(Nc2ccc(OC)c(OC)c2)c2sc(-c3ccccc3)cc2n1 | . | 70* | . | -10 | 4 | . | 82*
COc1ccc(-c2coc3cc(O)ccc3c2=O)cc1OC | -42 | 0 | 2 | -34 | -5 | -24 | .
CC(C)NC(=O)N(C)C[C@H]1Oc2cc(C#Cc3ccc(F)cc3)ccc2S(=O)(=O)N([C@H](C)CO)C[C@H]1C | . | 56* | . | -7 | -2 | . | 63*
CC(C)(C)c1ccc(Oc2ccc(NC(=O)c3ccccc3C(=O)O)cn2)cc1 | -31 | 62* | 32 | 80* | -3 | 43 | 6 | VP16 Luc counter=47*;NR2F2 inh conf=19
Cc1ccc(NC(=O)CSc2nnc(C)c(=O)n2N)cc1Cl | 2 | 51* | -5 | -12 | 5 | -6 | 44*
Cc1cc(OCC(=O)Nc2ccc(CN3CCOCC3)cc2)c2c(C)cc(=O)oc2c1 | 21 | . | -7 | -13 | 24 | 4 | .
Cc1ccc2nc(NC(=O)CN(C)S(=O)(=O)c3cccc4nsnc34)sc2c1 | -74 | 71* | 41 | -12 | -9 | -15 | 65*
COC(=O)c1cc2c(c3c4ccccc4n(S(C)(=O)=O)c13)C(=O)N(Cc1ccccc1)C2 | . | . | . | 5 | . | . | .
Cc1cccc2c(N=Nc3ccc(S(=O)(=O)Nc4ccc(Cl)cc4)cc3[N+](=O)[O-])c(O)[nH]c12 | -5 | 54* | -4 | -5 | -2 | 19 | 51*
CC(C)(C)S(=O)N1C[C@@H]2CC(=O)C(c3ccccc3)=C2[C@H]1CCO (stereo partly drawn) | . | . | . | 17 | . | . | .
CCOc1ccc(NC(=O)CN(C)C(=O)c2cc(-c3ccc(OC)cc3)nc3ccccc23)cc1OCC | 21 | 53* | 21 | 21 | 25 | 3 | 63*
CCOc1cc(/C=C/C(=O)N(CC)CC(=O)NCc2cccs2)cc(Cl)c1OC | 22 | 39 | 10 | 3 | 3 | -1 | .
O=C(c1ccoc1)N1CCN(c2cc(-c3ccncc3)nc3cc(-c4cccc(Cl)c4)nn23)CC1 | . | 63* | . | 7 | 71* | . | 49*
CN1CCCCC(NC(=O)c2ccc(F)cc2)C1=O (stereo not drawn) | . | . | . | 7 | . | . | .
C=CCN1C(=O)/C(=C2/Sc3ccccc3N2C)SC1=Nc1ccccc1C | -6 | 61* | -10 | -1 | 6 | 36 | 39
Cn1c(SCC(=O)Nc2ccc(NC(=O)c3ccccc3)cc2)nnc1-c1ccncc1 | -10 | . | -11 | -2 | 4 | 6 | .
COc1ccc(CN(C)C(=O)CCl)cc1 | . | 44 | . | -14 | -4 | -9 | .
COc1cccc(CNC(=O)[C@H]2CCCN2C(=O)[C@H]2CCCN2C(=O)c2cccc(Cl)c2)c1 | . | . | . | -1 | . | . | .
CN(C)CCNC(=O)c1cccc(-c2cnc3c(NC=O)cc(-c4ccc(F)cc4)cn23)c1 | . | 6 | . | -2 | -11 | . | .
COc1ccc2nc(SCC(=O)N3CC(=O)Nc4ccccc43)c(C#N)cc2c1 | 15 | 54* | 19 | -13 | 23 | 12 | 39
O=C(Nc1ccc(Cl)cc1)/C(=C/c1cccc(O)c1)c1nc2ccccc2s1 | -43 | 81 | 41 | 66* | -18 | 10 | . | VP16 Luc counter=40*;NR2F2 inh conf=54*
COC(=O)C1=C(C)N(C)C(=NCc2cccc(C(F)(F)F)c2)NC1c1ccc(C(F)(F)F)cc1 (stereo not drawn) | . | . | . | -3 | . | . | .
COc1ccc(C#Cc2ccc3c(c2)O[C@@H](CN(C)C(=O)Nc2cccc(OC)c2)[C@H](C)CN([C@@H](C)CO)S3(=O)=O)cc1 | . | 77* | . | -9 | 11 | . | 82*
CC(=O)O[C@@H]1C=C[C@@H](C#Cc2ccc(C(C)(C)C)cc2)O[C@@H]1COC(=O)Nc1ccccc1 | . | . | . | 18 | . | . | .
CCOc1ccc(CCNC(=O)c2cc3sccc3n2CC)cc1OCC | -40 | 79* | 6 | 50* | -1 | 3 | 40 | VP16 Luc counter=0;NR2F2 inh conf=29
SMILES | 697 NFkB inh | TAG inh | Jurkat NFkB inh | NR2F2 inh | H9c2 protect | Gli-Sufu antag | H9c2 TAG conf | others
CN=C1c2cc3cc(OC)ccc3n2CCN1Cc1ccccc1 | . | 57* | . | 9 | 2 | 2 | 51*
CC(C)=CCC/C(C)=C/CNC(=O)C[C@H]1C[C@H](C(=O)N2CCCCC2)[C@@]2(CCc3ccccc3)c3[nH]c4cc(-c5ccco5)ccc4c3CCN2C1=O | 18 | 69* | . | . | -14 | 2 | 92*
Cc1ccc(NC(=O)c2ccc(OC(F)(F)F)cc2)cc1S(=O)(=O)N(C)C | -4 | . | 38 | 55* | -17 | 4 | . | VP16 Luc counter=-9;NR2F2 inh conf=35
O=S1(=O)c2ccc(Br)cc2OC[C@@H](Cc2ccccc2)N1Cc1cn(CCC2OCCCO2)nn1 | . | . | . | -18 | . | . | .
CC(C)C[C@@H]1COc2cc(Br)ccc2S(=O)(=O)N1Cc1cn(Cc2ccco2)nn1 | . | . | . | 5 | . | . | .
COCCOC(=O)c1[nH]c2c(c1C)C(=O)CC(c1cc(OC)ccc1OC)C2 (stereo not drawn) | 17 | 47 | 38 | -22 | 38 | -7 | .
Cc1c(P(=S)(c2ccccc2)c2ccccc2)[n+]2ccccc2n1C/C=C/c1ccccc1 | . | 83* | . | 38* | -26 | . | 90* | VP16 Luc counter=5;NR2F2 inh conf=4
O=C(Nc1ccccc1)c1ccc(NCC2CCCO2)c(S(=O)(=O)N2CCOCC2)c1 (stereo not drawn) | -4 | 66* | -14 | 1 | 4 | 1 | 46*
Cc1ccccc1Nc1nnc(SCc2cc(=O)n3ccsc3n2)s1 | 0 | . | -8 | 9 | 35 | -15 | .
COCCCNC(=O)CSc1nnc(-c2ccncc2)n1-c1ccc(OC)cc1 | . | . | . | -4 | . | . | .
